# Source: PubChem BioAssay (Tox21)
# Where “and” joins values, the source holds several entries; their conditions need not be identical. Equal entries are not always repeated. Records with an inconclusive call do not appear. Where a call stands in place of a potency, no number is given. Some structures have more than one record in an assay (separate samples or runs), and their calls can disagree. Calls of active or inactive are those of the source. Unless noted, calls come from the whole dose curve; as a rule, active = well fitted curve in the direction sought with a large enough effect in the repeat runs; inconclusive = weak or mixed curves; inactive = no such curve, though single readings can be large; an effect the other way counts as inactive or inconclusive.
# Tests used:
# [1] = qHTS assay for small molecules that induce genotoxicity in human embryonic kidney cells expressing luciferase-tagged ATAD5 (AID 651632); note: nearly all actives have a fitted effect of over 15% in size
# Outline: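 A rise in luciferase signal from ATAD5-tagged HEK293T cells marks genetic stress. Cells were exposed to compounds for 16 hr at 37C, 5% CO2, then luciferase was quantified after a 30 min room-temperature incubation with Amplite.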
# [2] = qHTS assay for small molecule agonists of the p53 signaling pathway - cell viability (AID 651633; calls by dose curve; note: nearly all actives have a fitted effect of over 30% in size; note: potency is the fitted concentration of half-maximal effect)
# Outline: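 p53RE-bla cells were treated with compound for 16 hours at 37 C. Cytotoxicity was then measured as CellTiter-Glo luminescence after 30 min at room temperature.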
# [3] = qHTS assay for small molecules that induce genotoxicity in human embryonic kidney cells expressing luciferase-tagged ATAD5 - cell viability (AID 651634; calls by dose curve; note: nearly all actives have a fitted effect of over 25% in size; note: potency is the fitted concentration of half-maximal effect)
# Outline: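 Cytotoxicity counter-readout: after 15.5 hr compound treatment at 37C, live-cell protease activity in ATAD5-luciferase HEK293T cells measured by CellTiter-Fluor fluorescence, 30 min development at 37C.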
# [4] = qHTS assay for small molecule disruptors of the mitochondrial membrane potential - cell viability (AID 720634; calls by dose curve; note: nearly all actives have a fitted effect of over 20% in size; note: potency is the fitted concentration of half-maximal effect)
# Outline: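 Cytotoxicity was quantified from ATP content by CellTiter-Glo luminescence in the same wells as the MMP dye read-out. HepG2 (2,000 cells/well) were plated overnight and exposed to compounds for 1 hr at 37 C.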
# [5] = qHTS assay for small molecule disruptors of the mitochondrial membrane potential (AID 720635); note: potency is the fitted concentration of half-maximal effect
# Outline: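 HepG2 cells exposed to compound 1 hr at 37C, then Mito-MPS dye 30 min. Ratio read of aggregate (540/590 nm) versus monomer (490/535 nm) fluorescence.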
# [6] = qHTS assay to test for compound auto fluorescence at 590 nm (red) in HepG2 cells (AID 720674)
# Outline: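 Seeding: 2,000 HepG2 cells/well, MEM/10% FBS, overnight 37 C. Dosing: compound vs DMSO. Incubation: 1 hr, 37 C, 5% CO2. Read: fluorescence 540 ex/590 em, Rose Bengal sodium as red reference.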
# [7] = qHTS assay to test for compound auto fluorescence at 535 nm (green) in HepG2 cells (AID 720675)
# [8] = qHTS assay to test for compound auto fluorescence at 460 nm (blue) in HEK293 cells (AID 720678)
# Outline: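 HEK293, 2,000 cells/well, 10% dialyzed FBS; attach 4-5 hr 37C; pin compound or DMSO; o/n 37C/5% CO2; fluorescence 405/460 nm; triamterene-equivalent units.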
# [9] = qHTS assay to test for compound auto fluorescence at 590 nm (red) in HEK293 cells (AID 720679)
# Outline: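 Intensity at 540nm excitation and 590nm emission is reported as Rose Bengal sodium-equivalent autofluorescence. Measurements followed overnight exposure (37C, 5% CO2) of HEK293 cells, 2,000 per well, to 23 nL compound.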
# [10] = qHTS assay to test for compound auto fluorescence at 535 nm (green) in HEK293 cells (AID 720680)
# [11] = qHTS assay to test for compound auto fluorescence at 460 nm (blue) in HEK293 cell free culture (AID 720681)
# Outline: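 Compounds were added to cell-free DMEM with 10% FBS and fluorescence read directly. The blue channel used 405 nm excitation and 460 nm emission, with triamterene as the reference fluorophore.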
# [12] = qHTS assay to test for compound auto fluorescence at 535 nm (green) in HEK293 cell free culture (AID 720682)
# Outline: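 Read-out: 485/535 nm fluorescence intensity, calibrated against fluorescein. Medium only (DMEM + 10% FBS, no cells); test compound or DMSO vehicle added by pintool before plate reading.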
# [13] = qHTS assay to test for compound auto fluorescence at 590 nm (red) in HEK293 cell free culture (AID 720683)
# Outline: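 Cell-free wells of DMEM with 10% FBS received compound, and intrinsic fluorescence was read at excitation/emission 540/590 nm. Values expressed as equivalence to Rose Bengal sodium.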
# [14] = qHTS assay to test for compound auto fluorescence at 590 nm (red) in HepG2 cell free culture (AID 720684)
# Outline: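 Auto fluorescence equivalency versus Rose Bengal sodium, red channel Ex/Em 540/590 nm; compounds in cell-free MEM/10% FBS; DMSO vehicle control.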
# [15] = qHTS assay to test for compound auto fluorescence at 460 nm (blue) in HepG2 cell free culture (AID 720685)
# Outline: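 Cell-free plates of MEM plus 10% FBS received 23 nL compound or DMSO vehicle; blue-channel (405/460 nm) intensity scored against triamterene as reference fluorophore.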
# [16] = qHTS assay to test for compound auto fluorescence at 535 nm (green) in HepG2 cell free culture (AID 720686)
# [17] = qHTS assay to test for compound auto fluorescence at 460 nm (blue) in HepG2 cells (AID 720687)
# Outline: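 HepG2 cells in MEM with 10% FBS, attached overnight at 37 C, were exposed to compound or DMSO for 1 hr at 37 C, 5% CO2. Blue fluorescence was read at 405/460 nm, with triamterene as reference fluorophore.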
# [18] = biological target: Glucocorticoid receptor (Homo sapiens) (UniProt P04150); assay: qHTS assay to identify small molecule agonists of the glucocorticoid receptor (GR) signaling pathway (AID 720691; active = well fitted activation curve with a large enough effect in the signal ratio in the repeat runs, not every such curve was filed as active; the % refers to the signal ratio)
# Outline: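 Agonist-mode qHTS in HeLa cells stably expressing a glucocorticoid-response-element beta-lactamase reporter. Fluorescence intensity read with FRET substrate (2 h, room temperature) after 18 h compound treatment at 37 C.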
# [19] = biological target: Glucocorticoid receptor (Homo sapiens) (UniProt P04150); assay: qHTS assay to identify small molecule antagonists of the glucocorticoid receptor (GR) signaling pathway (AID 720692; active = well fitted inhibition curve with a large enough effect in the signal ratio in the repeat runs, not every such curve was filed as active; the % refers to the signal ratio; note: potency is the fitted concentration of half-maximal effect)
# Outline: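 Inhibition of dexamethasone-driven (5 nM final) beta-lactamase expression was measured in GRE-reporter HeLa cells over 18 h at 37C. Fluorescence was read after 2 h with the B/G FRET substrate at room temperature.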
# [20] = qHTS assay for small molecule agonists of the p53 signaling pathway (AID 651631; calls by dose curve; note: nearly all actives have a fitted effect of over 15% in size; note: potency is the fitted concentration of half-maximal effect)
# Outline: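 HCT-116 cells carrying a stable p53 response element–beta-lactamase reporter were plated, rested 5 h at 37 °C, then exposed to compound in DMSO for 16 h at 37 °C; reporter activity was read as FRET substrate fluorescence after 2 h at room temperature.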
# Sequence of Glucocorticoid receptor (Homo sapiens) (P04150 whole entry, looked up): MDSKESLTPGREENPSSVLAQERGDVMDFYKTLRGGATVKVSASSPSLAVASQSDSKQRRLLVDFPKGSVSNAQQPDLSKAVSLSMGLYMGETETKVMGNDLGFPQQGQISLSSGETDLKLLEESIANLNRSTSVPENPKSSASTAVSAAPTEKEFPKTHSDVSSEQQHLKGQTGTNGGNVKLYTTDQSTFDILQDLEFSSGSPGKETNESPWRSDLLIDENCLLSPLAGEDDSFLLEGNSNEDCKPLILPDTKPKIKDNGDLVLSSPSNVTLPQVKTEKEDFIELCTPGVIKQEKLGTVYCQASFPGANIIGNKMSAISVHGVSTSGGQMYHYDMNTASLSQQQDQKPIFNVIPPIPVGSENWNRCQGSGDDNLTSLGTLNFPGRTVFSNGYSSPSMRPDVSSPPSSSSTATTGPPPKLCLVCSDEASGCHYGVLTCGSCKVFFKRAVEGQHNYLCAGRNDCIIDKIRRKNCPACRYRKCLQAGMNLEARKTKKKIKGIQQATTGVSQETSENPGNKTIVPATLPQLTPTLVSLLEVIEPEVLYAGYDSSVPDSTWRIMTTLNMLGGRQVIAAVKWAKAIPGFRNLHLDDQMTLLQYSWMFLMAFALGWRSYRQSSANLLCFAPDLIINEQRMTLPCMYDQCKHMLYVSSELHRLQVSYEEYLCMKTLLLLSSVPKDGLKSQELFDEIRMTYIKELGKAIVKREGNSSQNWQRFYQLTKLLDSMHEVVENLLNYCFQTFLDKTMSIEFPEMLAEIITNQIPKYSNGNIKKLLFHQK
compound,measurement,setting,value
C#CC1(O)CC[C@H]2[C@@H]3CCC4=CCCC[C@@H]4[C@H]3CC[C@@]21C (some centres not stated),Potency,[1],inactive
same,Potency,[2],inactive and 68.6 µM (active)
same,Potency,[3],inactive
same,Potency,[4],inactive
same,Potency,[5],9.02 µM (active) and 17.2 µM (active)
same,Potency,[6],inactive
same,Potency,[7],inactive
same,Potency,[8],inactive
same,Potency,[9],inactive
same,Potency,[10],inactive
same,Potency,[11],inactive
same,Potency,[12],inactive
same,Potency,[13],inactive
same,Potency,[14],inactive
same,Potency,[15],inactive
same,Potency,[16],inactive
same,Potency,[17],inactive
same,Potency,[18],inactive
C/C=C/C=C/COC(=O)C(C)C,Potency,[1],inactive
same,Potency,[2],inactive
same,Potency,[3],inactive
same,Potency,[4],inactive
same,Potency,[5],inactive
same,Potency,[6],inactive
same,Potency,[7],inactive
same,Potency,[8],inactive
same,Potency,[9],inactive
same,Potency,[10],inactive
same,Potency,[11],inactive
same,Potency,[12],inactive
same,Potency,[13],inactive
same,Potency,[14],inactive
same,Potency,[15],inactive
same,Potency,[16],inactive
same,Potency,[17],inactive
same,Potency,[18],inactive
same,Potency,[19],34.7 µM (active)
C=CC(=O)Nc1cc2c(Nc3ccc(F)c(Cl)c3)ncnc2cc1OCCCN1CCOCC1,Potency,[20],11.9 µM (active)
same,Potency,[2],29.8 µM (active)
same,Potency,[3],10.6 µM (active)
same,Potency,[4],inactive
same,Potency,[6],inactive
same,Potency,[7],inactive
same,Potency,[8],inactive
same,Potency,[9],inactive
same,Potency,[10],inactive
same,Potency,[11],inactive
same,Potency,[12],inactive
same,Potency,[13],inactive
same,Potency,[14],inactive
same,Potency,[15],inactive
same,Potency,[16],inactive
same,Potency,[17],inactive
same,Potency,[18],inactive
same,Potency,[19],3.01 µM (active)
Sc1nc2ccccc2s1,Potency,[20],inactive
same,Potency,[2],inactive
same,Potency,[3],inactive
same,Potency,[4],inactive
same,Potency,[6],inactive
same,Potency,[7],inactive
same,Potency,[8],inactive
same,Potency,[9],inactive
same,Potency,[10],inactive
same,Potency,[11],inactive
same,Potency,[12],inactive
same,Potency,[13],inactive
same,Potency,[14],inactive
same,Potency,[16],inactive
same,Potency,[18],inactive
same,Potency,[19],inactive
CCCC(=O)OC(C)(C)Cc1ccccc1,Potency,[20],inactive
same,Potency,[2],inactive
same,Potency,[3],inactive
same,Potency,[4],inactive
same,Potency,[6],inactive
same,Potency,[7],inactive
same,Potency,[8],inactive
same,Potency,[10],inactive
same,Potency,[11],inactive
same,Potency,[12],inactive
same,Potency,[13],inactive
same,Potency,[14],inactive
same,Potency,[15],inactive
same,Potency,[16],inactive
same,Potency,[18],inactive
same,Potency,[19],inactive
NC[C@H]1O[C@H](O[C@H]2[C@H](O[C@@H]3O[C@H](CO)[C@@H](O)[C@H]3O)C(O)[C@H](N)C[C@@H]2N)[C@H](N)[C@@H](O)[C@@H]1O (some centres not stated),Potency,[20],inactive
same,Potency,[1],inactive
same,Potency,[4],inactive
same,"fluorescence, relative to Rose Bengal",[6],-0.0462% [at 18.6 µM] (inactive)
same,"fluorescence, % of fluorescein control",[7],0.155% [at 18.6 µM] (inactive)
same,"fluorescence, % of triamterene",[8],-0.0357% [at 18.6 µM] (inactive)
same,"fluorescence, % of fluorescent control",[9],0.971% [at 18.6 µM] (inactive)
same,"fluorescence, % of fluorescein",[10],-0.0694% [at 18.6 µM] (inactive)
same,"fluorescence, % of fluorescent control",[11],-0.0104% [at 18.6 µM] (inactive)
same,"fluorescence, % of fluorescent control",[13],0.335% [at 18.6 µM] (inactive)
same,"fluorescence, % of Rose Bengal",[14],-0.0591% [at 18.6 µM] (inactive)
same,"fluorescence, % of fluorescent control",[15],0.0653% [at 18.6 µM] (inactive)
same,"fluorescence, % of fluorescein control",[16],-0.0227% [at 18.6 µM] (inactive)
same,"fluorescence, % of fluorescent control",[17],-0.0247% [at 18.6 µM] (inactive)
same,Potency,[18],inactive
same,Potency,[19],inactive
OC/C=C/CO,Potency,[20],inactive
same,Potency,[1],inactive
same,Potency,[2],inactive
same,Potency,[6],inactive
same,Potency,[7],inactive
same,Potency,[8],inactive
same,Potency,[9],inactive
same,Potency,[10],inactive
same,Potency,[11],inactive
same,Potency,[12],inactive
same,Potency,[13],inactive
same,Potency,[14],inactive
same,Potency,[15],inactive
same,Potency,[16],inactive
same,Potency,[17],inactive
Cc1cc(C)c(/C=C2\C(=O)Nc3ccccc32)[nH]1,Potency,[1],inactive
same,Potency,[2],2.66 µM (active)
same,Potency,[3],inactive
same,Potency,[4],inactive
same,Potency,[5],10.6 µM (active)
same,Potency,[6],inactive
same,Potency,[7],inactive
same,Potency,[8],inactive
same,Potency,[9],inactive
same,Potency,[10],inactive
same,Potency,[11],inactive
same,Potency,[12],inactive
same,Potency,[13],inactive
same,Potency,[14],inactive
same,Potency,[15],inactive
COc1c(C)c2c(c(O)c1C/C=C(\C)CCC(=O)OCCN1CCOCC1)C(=O)OC2,Potency,[20],0.106 µM (active)
same,Potency,[1],inactive
same,Potency,[3],inactive
same,Potency,[4],inactive
same,Potency,[5],inactive
same,Potency,[6],inactive
same,Potency,[7],inactive
same,Potency,[8],inactive
same,Potency,[9],inactive
same,Potency,[10],inactive
same,Potency,[12],inactive
same,Potency,[13],inactive
same,Potency,[14],inactive
same,Potency,[16],inactive
same,Potency,[18],inactive
CCCC1CCC(=O)CC1,Potency,[1],inactive
same,Potency,[2],inactive
same,Potency,[3],inactive
same,Potency,[4],inactive
same,Potency,[5],inactive
same,Potency,[6],inactive
same,Potency,[7],inactive
same,Potency,[8],inactive
same,Potency,[9],inactive
same,Potency,[10],inactive
same,Potency,[11],inactive
same,Potency,[12],inactive
same,Potency,[13],inactive
same,Potency,[14],inactive
same,Potency,[15],inactive
same,Potency,[16],inactive
same,Potency,[17],inactive
same,Potency,[18],inactive
same,Potency,[19],inactive
CC(C)=CCC1=C(O)c2ccccc2C(=O)C1=O,Potency,[20],1.53 µM (active)
same,Potency,[1],inactive
same,Potency,[3],54.2 µM (active)
same,Potency,[4],54.2 µM (active)
same,Potency,[5],24.2 µM (active)
same,Potency,[6],inactive
same,Potency,[7],inactive
same,Potency,[8],inactive
same,Potency,[10],inactive
same,Potency,[11],inactive
same,Potency,[12],inactive
same,Potency,[13],inactive
same,Potency,[14],inactive
same,Potency,[15],inactive
same,Potency,[16],inactive
same,Potency,[17],inactive
same,Potency,[18],inactive
COc1cc2nc(N3CCN(C(=O)c4ccco4)CC3)nc(N)c2cc1OC,Potency,[20],13.3 µM (active)
same,Potency,[2],inactive
same,Potency,[4],inactive
same,Potency,[5],inactive
same,Potency,[6],inactive
same,Potency,[7],inactive
same,Potency,[8],inactive
same,Potency,[9],inactive
same,Potency,[10],inactive
same,Potency,[11],inactive
same,Potency,[12],inactive
same,Potency,[13],inactive
same,Potency,[14],inactive
same,Potency,[16],inactive
same,Potency,[17],inactive
same,Potency,[18],inactive
COc1cc(/C=C/c2ccccc2)oc(=O)c1,Potency,[20],inactive
same,Potency,[2],inactive
same,Potency,[3],inactive
same,Potency,[4],inactive
same,Potency,[5],71 µM (active)
same,Potency,[6],inactive
same,Potency,[7],inactive
same,Potency,[8],inactive
same,Potency,[9],inactive
same,Potency,[10],inactive
same,Potency,[11],inactive
same,Potency,[13],inactive
same,Potency,[14],inactive
same,Potency,[15],inactive
same,Potency,[16],inactive
same,Potency,[18],inactive
same,Potency,[19],inactive
